PubChem BioAssay (EPA / NIEHS)
Activity calls are given as the source filed them. The calls were made as follows: active = hit-call score of the fitted dose curve at least 0.9, where 1 is the maximum; inactive = score below 0.9.

Experiments:
[1] = read-out: Interferon-gamma inducible Protein 10 (IP10), CXCL10 (gene 3627); assay: BSK_hDFCGF_IP10: BioMAP Diversity Plus: hDFCGF Assay for Interferon-gamma inducible Protein 10 (IP10) Biomarker Activity (AID 2283053); settings: primary human foreskin fibroblasts; actives raise or lower the signal
Outline: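 IP-10 levels, quantified by ELISA, are taken from human foreskin fibroblast cultures 24 h after chemical treatment, with DMSO serving as negative control and baseline for bidirectional analysis.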

[2] = read-out: Urokinase-type plasminogen activator receptor (uPAR), PLAUR (gene 5329); assay: BSK_CASM3C_uPAR: BioMAP Diversity Plus: CASM3C Assay for Urokinase-type plasminogen activator receptor (uPAR) Biomarker Activity (AID 2283054); settings: primary human coronary artery smooth muscle cells; actives raise or lower the signal;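 also: cell-surface uPAR protein level quantified by ELISA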
[3] = read-out: Vascular cell adhesion molecule 1 (VCAM1), VCAM1 (gene 7412); assay: BSK_CASM3C_VCAM1: BioMAP Diversity Plus: CASM3C Assay for Vascular cell adhesion molecule 1 (VCAM1) Biomarker Activity (AID 2283055); settings: primary human coronary artery smooth muscle cells; actives raise or lower the signal;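 also: VCAM-1 protein level quantified by ELISA on the cells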
[4] = read-out: Collagen III, COL3A1 (gene 1281); assay: BSK_hDFCGF_CollagenIII: BioMAP Diversity Plus: hDFCGF Assay for Collagen III Biomarker Activity (AID 2283056); settings: primary human foreskin fibroblasts; actives raise or lower the signal
Outline: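 ELISA readout of Collagen III in human dermal (foreskin) fibroblasts, taken 24 h post-treatment. Gain or loss relative to DMSO vehicle fitted in both directions.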

[5] = read-out: Epidermal growth factor receptor (EGFR), EGFR (gene 1956); assay: BSK_hDFCGF_EGFR: BioMAP Diversity Plus: hDFCGF Assay for Epidermal growth factor receptor (EGFR) Biomarker Activity (AID 2283057); settings: primary human foreskin fibroblasts; actives raise or lower the signal
Outline: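 Measured by ELISA: EGFR levels on primary human foreskin fibroblasts 24 h after chemical treatment, analysed relative to DMSO with bidirectional fitting.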

[6] = read-out: Interleukin-8 (IL8), CXCL8 (gene 3576); assay: BSK_hDFCGF_IL8: BioMAP Diversity Plus: hDFCGF Assay for Interleukin-8 (IL8) Biomarker Activity (AID 2283058); settings: primary human foreskin fibroblasts; actives raise or lower the signal
Outline: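 IL-8 levels read by ELISA at 24 hours after dosing human skin fibroblast cultures. Parallel SRB staining assessed overt cytotoxicity, and gain or loss of signal was fitted against DMSO control.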

[7] = BSK_hDFCGF_Proliferation: Cell Proliferation Assessment in the BioMAP Diversity Plus: hDFCGF Assay (AID 2283059); settings: primary human foreskin fibroblasts;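 also: curves fitted for both rise and fall of signal versus DMSO baseline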
Outline: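 This proliferation readout used SRB total-protein staining of human foreskin fibroblasts […], normalized to DMSO with bidirectional curve fitting.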

[8] = BSK_hDFCGF_SRB: Viability Assessment in the BioMAP Diversity Plus: hDFCGF Assay (AID 2283061); settings: primary human foreskin fibroblasts;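 also: cells exposed to compound for 24 h before the read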
Outline: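 Viability was read as total protein: after 10% TCA fixation, wells were stained with 0.1% sulforhodamine B and read at 560 nm. Primary human foreskin fibroblasts were dosed for 24 h, with bidirectional fitting versus DMSO.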

[9] = read-out: TIMP metallopeptidase inhibitor 1 (TIMP1), TIMP1 (gene 7076); assay: BSK_hDFCGF_TIMP1: BioMAP Diversity Plus: hDFCGF Assay for TIMP metallopeptidase inhibitor 1 (TIMP1) Biomarker Activity (AID 2283062); settings: primary human foreskin fibroblasts; actives raise or lower the signal
Outline: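 TIMP-1 measured by ELISA 24 h after chemical dosing of primary human skin fibroblasts, with gain or loss fitted relative to DMSO. Parallel SRB staining (560 nm) monitored overt cytotoxicity.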

[10] = read-out: Monokine induced gamma interferon (MIG), CXCL9 (gene 4283); assay: BSK_hDFCGF_MIG: BioMAP Diversity Plus: hDFCGF Assay for Monokine induced gamma interferon (MIG) Biomarker Activity (AID 2283063); settings: primary human foreskin fibroblasts; actives raise or lower the signal
Outline: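 Human primary foreskin fibroblasts in the hDFCGF system, exposed to test chemical for 24 h; MIG measured by ELISA. Bidirectional curve fitting against DMSO negative control as activity baseline.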

[11] = read-out: Matrix Metallopeptidase 1 (MMP1), MMP1 (gene 4312); assay: BSK_hDFCGF_MMP1: BioMAP Diversity Plus: hDFCGF Assay for Matrix Metallopeptidase 1 (MMP1) Biomarker Activity (AID 2283064); settings: primary human foreskin fibroblasts; actives raise or lower the signal
Outline: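 Primary human foreskin fibroblasts exposed to chemicals for 24 h; MMP1 measured by ELISA. Cytotoxicity tracked by SRB staining in parallel cultures; bidirectional fit relative to DMSO.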

[12] = read-out: Vascular cell adhesion molecule 1 (VCAM1), VCAM1 (gene 7412); assay: BSK_hDFCGF_VCAM1: BioMAP Diversity Plus: hDFCGF Assay for Vascular cell adhesion molecule 1 (VCAM1) Biomarker Activity (AID 2283065); settings: primary human foreskin fibroblasts; actives raise or lower the signal;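 as to AC50: VCAM-1 protein level quantified by ELISA after 24 h chemical exposure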
Outline: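 ELISA readout of VCAM-1 on human dermal fibroblast primary cultures, 24 h after chemical exposure. Gain or loss of signal fitted in both directions against DMSO baseline.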

[13] = read-out: Intercellular Adhesion Molecule 1 (ICAM1), ICAM1 (gene 3383); assay: BSK_KF3CT_ICAM1: BioMAP Diversity Plus: KF3CT Assay for Intercellular Adhesion Molecule 1 (ICAM1) Biomarker Activity (AID 2283067); settings: primary human keratinocytes with fibroblasts; actives raise or lower the signal
Outline: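 Cell-surface ICAM-1 was measured by ELISA 24 h after dosing primary human skin keratinocytes co-cultured with fibroblasts. Parallel SRB staining tracked overt cytotoxicity. Gain or loss of signal was fitted relative to DMSO.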

[14] = read-out: Interferon-gamma inducible Protein 10 (IP10), CXCL10 (gene 3627); assay: BSK_KF3CT_IP10: BioMAP Diversity Plus: KF3CT Assay for Interferon-gamma inducible Protein 10 (IP10) Biomarker Activity (AID 2283068); settings: primary human keratinocytes with fibroblasts; actives raise or lower the signal
Outline: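 Signal is secreted/surface IP-10 by ELISA in a human primary skin co-culture of keratinocytes and foreskin fibroblasts, taken 24 h post-dosing; DMSO served as negative control.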

[15] = BSK_KF3CT_SRB: Viability Assessment in the BioMAP Diversity Plus: KF3CT Assay (AID 2283069); settings: primary human keratinocytes with fibroblasts;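 also: total protein by sulforhodamine B staining as a cytotoxicity measure; read 24 h after compound addition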
Outline: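 Human keratinocyte and foreskin fibroblast co-culture exposed to chemical for 24 h. Total protein measured in parallel cultures by 0.1% sulforhodamine B staining after 10% TCA fixation, read at 560 nm; bidirectional fit relative to DMSO.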

[16] = read-out: TIMP metallopeptidase inhibitor 2 (TIMP2), TIMP2 (gene 7077); assay: BSK_KF3CT_TIMP2: BioMAP Diversity Plus: KF3CT Assay for TIMP metallopeptidase inhibitor 2 (TIMP2) Biomarker Activity (AID 2283071); settings: primary human keratinocytes with fibroblasts; actives raise or lower the signal
Outline: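 Keratinocyte–fibroblast co-culture, 24 h exposure; TIMP-2 ELISA, DMSO-normalised bidirectional fit. Parallel SRB (0.1%, TCA-fixed, 560 nm) total-protein staining gauges cytotoxicity.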

[17] = read-out: Transforming growth factor beta 1 (TGFb1), TGFB1 (gene 7040); assay: BSK_KF3CT_TGFb1: BioMAP Diversity Plus: KF3CT Assay for Transforming growth factor beta 1 (TGFb1) Biomarker Activity (AID 2283072); settings: primary human keratinocytes with fibroblasts; actives raise or lower the signal
Outline: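 Signal changes in either direction, relative to DMSO, define activity here. TGF-b1 is read by ELISA from a human keratinocyte-fibroblast co-culture 24 h post-dose.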

[18] = read-out: Macrophage colony-stimulating factor (MCSF), CSF1 (gene 1435); assay: BSK_hDFCGF_MCSF: BioMAP Diversity Plus: hDFCGF Assay for Macrophage colony-stimulating factor (MCSF) Biomarker Activity (AID 2283060); settings: primary human foreskin fibroblasts; actives raise or lower the signal
Outline: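 M-CSF levels read by ELISA at 24 h post-dosing in human skin fibroblasts. Parallel cultures stained with SRB assessed cytotoxicity at the same time point; response fitted in both directions against the DMSO baseline.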

[19] = read-out: Interleukin-1 alpha (IL1a), IL1A (gene 3552); assay: BSK_KF3CT_IL1a: BioMAP Diversity Plus: KF3CT Assay for Interleukin-1 alpha (IL1a) Biomarker Activity (AID 2283070); settings: primary human keratinocytes with fibroblasts; actives raise or lower the signal
Outline: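 Primary human keratinocyte plus foreskin fibroblast co-culture, dosed and measured at 24 h in 96-well plates. IL-1a level quantified by ELISA; bidirectional fit relative to DMSO.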

[20] = read-out: Plasminogen activator inhibitor-1 (PAI1), SERPINE1 (gene 5054); assay: BSK_hDFCGF_PAI1: BioMAP Diversity Plus: hDFCGF Assay for Plasminogen activator inhibitor-1 (PAI1) Biomarker Activity (AID 2283066); settings: primary human foreskin fibroblasts; actives raise or lower the signal
Outline: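 PAI-1 levels, determined by ELISA, served as the endpoint in human foreskin fibroblast cultures exposed to compound for 24 h, with DMSO as baseline.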

Measured: AC50

Cc1occc(=O)c1O
not listed: [18] | [19] | [20]
inactive: all other assays above

CCCCOC(=O)CCCCC(=O)OCCCC
not listed: [7] | [11] | [20]
inactive: all other assays above

COc1ccc(C(=O)Nc2nc3ccccc3c(NCc3ccccc3)c2C#N)cc1
active: [4] 2.8 µM
not listed: [7] | [11] | [19] | [20]
inactive: all other assays above

CC(=O)OCC(COC(C)=O)OC(C)=O
not listed: [7] | [9] | [11] | [18] | [20]
inactive: all other assays above

CC(C)OC(=O)C(C)(C)Oc1ccc(C(=O)c2ccc(Cl)cc2)cc1
active: [1] 12.9 µM | [2] 5.38 µM | [3] 5 µM | [4] 8.9 µM | [20] 3.97 µM
not listed: [7] | [9] | [11] | [14] | [19]
inactive: all other assays above

Cc1ccc(C(C)(C)C)c(O)c1
not listed: [7] | [9]
inactive: all other assays above

O=C1NC(=O)C(c2ccccc2)(c2ccccc2)N1
not listed: [2] | [9] | [11] | [18] | [19] | [20]
inactive: all other assays above

O=C(O)CN(CC(=O)O)CC(=O)O
not listed: [7] | [9] | [11]
inactive: all other assays above

COC(=O)[C@H]1[C@H]2C[C@@H]3c4[nH]c5cc(OC)ccc5c4CCN3C[C@H]2C[C@@H](OC(=O)c2cc(OC)c(OC)c(OC)c2)[C@@H]1OC
active: [7] 16.9 µM
not listed: [4] | [11] | [18] | [20]
inactive: all other assays above

CCCCCCCCCCCCCCOS(=O)(=O)O
inactive: [2] | [3]
active: [1] 8.52 µM | [4] 7.78 µM | [5] 12.2 µM | [6] 12.4 µM | [8] 10.1 µM | [9] 9.76 µM | [10] 7.52 µM | [11] 5.54 µM | [12] 7.85 µM | [20] 9.05 µM | [13] 16.2 µM | [14] 8.99 µM | [15] 8 µM | [19] 10.3 µM | [16] 7.76 µM | [17] 5.78 µM

OCC(CO)n1cnc(-c2ccc(F)cc2)c1-c1ccnc(Oc2ccccc2)n1
active: [3] 2.33 µM | [18] 0.148 µM | [12] 1.8 µM
not listed: [7] | [9] | [11]
inactive: all other assays above

C/C=C/c1ccc(OC)cc1
not listed: [7] | [9] | [19] | [20]
inactive: all other assays above

Oc1ccc(O)cc1
inactive: [2] | [5] | [15] | [16] | [17]
active: [1] 20.6 µM | [3] 9.44 µM | [4] 20 µM | [6] 31.5 µM | [8] 12 µM | [9] 13.4 µM | [10] 18.7 µM | [12] 13.5 µM | [20] 14.7 µM | [13] 6.66 µM | [14] 20 µM

CC(C)(O)c1ccc(CNC(=O)c2cccnc2Oc2ccc(F)cc2)cc1
not listed: [7] | [18] | [19] | [20]
inactive: all other assays above

CCCCCCCCCC[N+](C)(C)[O-]
active: [16] 0.0209 µM
not listed: [7] | [9] | [18] | [19]
inactive: all other assays above

C=CCc1ccc(OC)c(OC)c1
not listed: [7] | [9] | [11] | [19] | [20]
inactive: all other assays above
